According to PubChem BioAssay:
A number with no mark means an inactive call. The source made the active and inactive calls.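 The calls were made as follows: active = thallium flux through the channel raised or lowered by more than 3 SD from vehicle-only wells, actives on both sides; inactive = the rest.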

Experiments:
F380Y = test: BK channel mutant inhibitors and activators – cell-based, U2OS BacMam, thallium flux, beta subunits, selectivity assay, profiling panel (AID 1259406); conditions: U2OS BacMam BK variants, at 30 µM;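 also: initial slope of Thallos dye fluorescence rise after thallium is added; log ratio against the mean of 0.3% DMSO vehicle wells on the same plate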
F380Y/beta1 = test: as above; conditions: U2OS BacMam BK variants, at 30 µM

SMILES | log fold change Tl+ flux (F380Y) | log fold change Tl+ flux (F380Y/beta1)
CNS(=O)(=O)Cc1ccc2[nH]cc(CCN(C)C)c2c1 | 0.0165 | -0.000461
Cc1[nH]cnc1CN1CCc2c(c3ccccc3n2C)C1=O | 0.0315 | 0.0327
Nc1ccn([C@H]2CC[C@@H](CO)O2)c(=O)n1 | 0.0263 | 0.0264
CN(CCCN1c2ccccc2CCc2ccccc21)CC(=O)c1ccc(Cl)cc1 | -0.0806 | -0.0237
Cc1ncc([N+](=O)[O-])n1CC(O)CCl (configuration not stated) | -0.0142 | -0.0206
Oc1ccc(C2CNCCc3c2cc(O)c(O)c3Cl)cc1 (configuration not stated) | 0.0202 | -0.0465
CCc1oc2ccccc2c1C(=O)c1cc(Br)c(O)c(Br)c1 | 0.395 (active) | 0.958 (active)
Cc1[nH]c(=O)c(C#N)cc1-c1ccncc1 | 0.00987 | -0.00723
CCc1nn(CCCN2CCN(c3cccc(Cl)c3)CC2)c(=O)n1CCOc1ccccc1 | -0.403 (active) | -0.178 (active)
O=C(O)CCNC(=O)c1ccc(N=Nc2ccc(O)c(C(=O)O)c2)cc1 | -0.00418 | -0.0255
COc1ccc2nc(S(=O)Cc3ncc(C)c(OC)c3C)[nH]c2c1 (configuration not stated) | 0.0402 | 0.0641
C#C[C@]1(O)CC[C@H]2[C@@H]3CCc4cc(OC)ccc4[C@H]3CC[C@@]21C | -0.0454 | -0.0068
COc1cc2nc(N3CCN(C(=O)C4COc5ccccc5O4)CC3)nc(N)c2cc1OC (configuration not stated) | -0.351 (active) | -0.143 (active)
Cc1nc2n(c(=O)c1CCN1CCC(c3noc4cc(F)ccc34)CC1)CCCC2 | 0.0311 | -0.00468
COc1ccc(C(=O)NCc2ccc(OCCN(C)C)cc2)cc1OC | -0.0346 | -0.00341
CCOc1cc(N)c(Cl)cc1C(=O)NCC1CN(Cc2ccc(F)cc2)CCO1 (configuration not stated) | -0.0328 | 0.0819
O=C(O)/C=C/c1ccc(Cn2ccnc2)cc1 | 0.00524 | 0.0144
CN(C)CC/C=C1/c2ccccc2COc2ccc(CC(=O)O)cc21 | 0.0275 | 0.0119

SMILES | log fold change Tl+ flux (F380Y) | log fold change Tl+ flux (F380Y/beta1)
O=C(NCCN1CCOCC1)c1ccc(Cl)cc1 | -0.0393 | -0.0206
CN1CCN(C2=Nc3cc(F)ccc3Cc3ccccc32)CC1 | 0.06 | 0.0457
Cc1ccsc1C(=CCCN1CCC[C@@H](C(=O)O)C1)c1sccc1C | 0.0491 | 0.0426
CCOC(=O)c1ncn2c1CN(C)C(=O)c1cc(F)ccc1-2 | -0.0521 | -0.00468
O=C1CCc2ccc(OCCCCN3CCN(c4cccc(Cl)c4Cl)CC3)cc2N1 | 0.0772 | 0.0377
CCC(=O)O[C@]1(C(=O)SCF)[C@H](C)C[C@H]2[C@@H]3C[C@H](F)C4=CC(=O)C=C[C@]4(C)[C@@]3(F)[C@@H](O)C[C@@]21C | 0.0283 | -0.0132
CCN(CC)CCNC(=O)c1cc(Cl)c(N)cc1OC | -0.00476 | -0.00572
COc1cc2c(cc1OC)C(=O)C(CC1CCN(Cc3ccccc3)CC1)C2 (configuration not stated) | 0.0206 | -0.0145
Nc1nc(F)nc2c1ncn2[C@@H]1O[C@H](CO)[C@@H](O)[C@@H]1O | 0.0242 | -0.00658
CC(C)(C)NC(=O)[C@@H]1CN(Cc2cccnc2)CCN1C[C@@H](O)C[C@@H](Cc1ccccc1)C(=O)N[C@H]1c2ccccc2C[C@H]1O | -0.012 | -0.0545
CC(=O)Nc1ccc(CC(=O)O)cc1 | -0.0209 | -0.00468
CC(Oc1c(Cl)cccc1Cl)C1=NCCN1 (configuration not stated) | 0.00819 | -0.000881
NS(=O)(=O)c1cc(C(=O)O)c(NCc2ccco2)cc1Cl | -0.0179 | -0.0049
COc1cc(C(=O)NC2CCCNC2)cc(OC)c1OC (configuration not stated) | -0.0595 | -0.0621
CC(=O)O[C@H]1C[C@@H]2CC[C@@H]3[C@H](CC[C@@]4(C)[C@H]3C[C@H]([N+]3(C)CCCCC3)[C@@H]4OC(C)=O)[C@@]2(C)C[C@@H]1N1CCCCC1 | 0.0327 | 0.014
O=C1CC2(CCCC2)CC(=O)N1CCCCN1CCN(c2ncccn2)CC1 | 0.0254 | 0.0242
CC(Cc1ccccc1)(NC(=O)CN)c1ccccc1 (configuration not stated) | 0.0343 | 0.0342
COC(=O)C1=C(C)NC(C)=C(C(=O)OC(C)C)C1c1cccc2nonc12 (configuration not stated) | 0.00609 | 0.106 (active)
